Experimental data reported in PubChem BioAssay AID624260 (Broad Institute, 2012).
Out of some 44,000 compounds screened, about 30 (0.07%) were called active. Inconclusive results (about 1%) are left out. Cut-off read from the data, not from the text of the source: active = inhibition above about 54% (passing the limit was not always enough); inconclusive = no clear call, values can overlap the other calls. The sample as a whole holds a higher share of actives than the screen did.

target: Histone-lysine N-methyltransferase NSD2 (Homo sapiens) (UniProt O96028); assay: inhibitors of human NSD2, primary screen, biochemical, plate reader, single point (AID 624260); settings: NSD2-SET H3K36me1 DELFIA fluorescence, at 12.5 µM, hits give high values;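 note: inhibitors reduce the monomethyl H3K36 fluorescence signal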
Sequence (O96028 whole entry, looked up): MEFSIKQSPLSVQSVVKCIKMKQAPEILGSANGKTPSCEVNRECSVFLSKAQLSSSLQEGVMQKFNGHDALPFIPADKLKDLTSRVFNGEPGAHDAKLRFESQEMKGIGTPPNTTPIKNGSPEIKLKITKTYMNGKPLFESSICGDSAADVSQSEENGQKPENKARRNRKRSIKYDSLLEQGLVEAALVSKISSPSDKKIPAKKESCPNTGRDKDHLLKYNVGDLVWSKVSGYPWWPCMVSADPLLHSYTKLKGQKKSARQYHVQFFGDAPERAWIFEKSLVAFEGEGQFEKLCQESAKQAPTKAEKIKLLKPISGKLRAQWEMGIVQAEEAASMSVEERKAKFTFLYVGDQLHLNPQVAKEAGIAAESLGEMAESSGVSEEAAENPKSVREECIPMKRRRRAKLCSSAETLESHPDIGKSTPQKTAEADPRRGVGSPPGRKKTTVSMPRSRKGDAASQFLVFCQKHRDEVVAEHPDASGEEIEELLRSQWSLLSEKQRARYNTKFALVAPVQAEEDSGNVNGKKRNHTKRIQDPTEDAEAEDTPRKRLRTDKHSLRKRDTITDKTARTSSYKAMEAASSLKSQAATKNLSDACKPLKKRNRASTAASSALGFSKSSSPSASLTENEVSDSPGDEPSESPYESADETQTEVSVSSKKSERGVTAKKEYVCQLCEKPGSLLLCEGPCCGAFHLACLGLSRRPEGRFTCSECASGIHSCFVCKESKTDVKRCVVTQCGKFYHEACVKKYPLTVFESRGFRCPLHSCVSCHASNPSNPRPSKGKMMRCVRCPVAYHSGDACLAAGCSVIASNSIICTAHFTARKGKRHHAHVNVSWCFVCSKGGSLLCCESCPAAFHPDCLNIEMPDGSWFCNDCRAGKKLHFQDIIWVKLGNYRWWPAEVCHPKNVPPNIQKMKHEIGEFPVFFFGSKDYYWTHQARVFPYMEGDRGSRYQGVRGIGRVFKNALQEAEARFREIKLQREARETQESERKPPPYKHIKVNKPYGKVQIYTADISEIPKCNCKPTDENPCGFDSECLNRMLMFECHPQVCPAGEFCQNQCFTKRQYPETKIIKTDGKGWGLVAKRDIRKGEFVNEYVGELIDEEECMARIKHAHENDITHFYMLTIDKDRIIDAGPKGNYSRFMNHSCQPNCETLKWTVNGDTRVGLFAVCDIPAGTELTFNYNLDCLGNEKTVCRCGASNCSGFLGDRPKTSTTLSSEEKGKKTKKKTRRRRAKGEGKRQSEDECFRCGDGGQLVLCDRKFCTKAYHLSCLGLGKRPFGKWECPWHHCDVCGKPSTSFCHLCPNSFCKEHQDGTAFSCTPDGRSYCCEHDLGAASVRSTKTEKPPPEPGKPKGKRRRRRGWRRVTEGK

inhibition, inactive:
Cc1noc(C)c1S(=O)(=O)Nc1ccc2c(c1)C(=O)N([C@H](C)CO)C[C@@H](C)[C@@H](CN(C)S(=O)(=O)c1ccc(Cl)cc1)O2 -1.25%, C[C@@H]1CN([C@H](C)CO)S(=O)(=O)c2ccc(/C=C/c3ccccc3)cc2O[C@@H]1CN(C)Cc1ccccc1 9.82%, Cc1ccc(-c2ccc3c(c2)O[C@H](CN(C)C(=O)Nc2ccccc2)[C@@H](C)CN([C@@H](C)CO)S3(=O)=O)cc1 -6.18%, C/C=C/c1ccc2c(c1)O[C@H](CN(C)C(C)=O)[C@H](C)CN([C@H](C)CO)S2(=O)=O 8.37%, CC(C)NC(=O)N(C)C[C@@H]1Oc2ncc(C#Cc3ccncc3)cc2C(=O)N([C@@H](C)CO)C[C@@H]1C 4.8%, C[C@@H]1CCCCO[C@H](CN(C)C(=O)Cc2ccccc2)[C@H](C)CN([C@@H](C)CO)C(=O)c2cc(NS(=O)(=O)c3ccc(F)cc3)ccc2O1 6.79%, C[C@H](CO)N1C[C@H](C)[C@@H](CN(C)Cc2ccccn2)Oc2ncc(-c3cccc(F)c3)cc2C1=O 2.22%, COCC#Cc1ccc2c(c1)O[C@H](CN(C)C(=O)CC1CC1)[C@@H](C)CN([C@@H](C)CO)S2(=O)=O 8.01%, Cc1noc(C)c1NC(=O)Nc1ccc2c(c1)C(=O)N([C@@H](C)CO)C[C@H](C)[C@@H](CN(C)Cc1ccncc1)OCCCC[C@@H](C)O2 -3.95%, CN(C)C(=O)C[C@@H]1C[C@@H]2c3cc(NC(=O)C4CCOCC4)ccc3O[C@@H]2[C@@H](CO)O1 -0.279%, COc1ccc(NC(=O)N(C)C[C@H]2Oc3cc(C#CCN(C)C)ccc3S(=O)(=O)N([C@@H](C)CO)C[C@@H]2C)cc1 5.29%, C/C=C/c1ccc2c(c1)O[C@@H](CN(C)C(=O)c1ccncc1)[C@@H](C)CN([C@H](C)CO)S2(=O)=O 0.685%, C[C@H](O)C#Cc1ccc2c(c1)O[C@H](CN(C)Cc1cccnc1)[C@H](C)CN([C@H](C)CO)S2(=O)=O 2.25%, O=C(C[C@@H]1C[C@H]2c3cc(NS(=O)(=O)c4ccc(F)cc4)ccc3O[C@H]2[C@H](CO)O1)NCCc1ccccc1 4.07%, C[C@H]1CN([C@@H](C)CO)S(=O)(=O)c2ccc(Br)cc2O[C@H]1CN(C)C(=O)c1cnccn1 -5.84%, C[C@@H]1CN([C@H](C)CO)S(=O)(=O)c2ccc(/C=C/c3ccccc3)cc2O[C@@H]1CN(C)C(=O)Nc1ccc(F)cc1 -10.2%, C[C@H]1CN([C@@H](C)CO)S(=O)(=O)c2ccc(C3=CCCC3)cc2O[C@H]1CN(C)C(=O)Cc1ccncc1 -1.21%, COc1ccc(NC(=O)Nc2ccc3c(c2)[C@@H]2C[C@H](CC(=O)N4CCCCC4)O[C@H](CO)[C@@H]2O3)cc1 4.87%, CNC[C@H]1Oc2cc(-c3ccc(C(=O)N(C)C)cc3)ccc2S(=O)(=O)N([C@@H](C)CO)C[C@@H]1C 2.38%, CC(/C=C/C(=O)NO)=C\c1ccccc1OCc1ccc(COc2ccc3ccncc3c2)cc1 -5.12%, C[C@@H]1CN([C@H](C)CO)S(=O)(=O)c2ccc(-c3ccncc3)cc2O[C@H]1CN(C)S(=O)(=O)c1ccccc1F -2.69%, Cc1noc(C)c1NC(=O)N(C)C[C@@H]1OCCCC[C@H](C)Oc2ccc(NC(=O)C3CCCCC3)cc2C(=O)N([C@H](C)CO)C[C@@H]1C 3.93%, CN(C)CC(=O)Nc1ccc2c(c1)[C@H]1C[C@@H](CC(=O)NCc3ccc(-c4ccccc4)cc3)O[C@H](CO)[C@H]1O2 3.66%, COc1ccc(S(=O)(=O)N[C@@H]2C=C[C@@H](CC(=O)N3CCc4ccccc4C3)O[C@@H]2CO)cc1 3.25%, C[C@H]1CN([C@@H](C)CO)C(=O)c2cc(C3=CCCCC3)cnc2O[C@H]1CN(C)Cc1ccncc1 3.39%, C[C@H](CO)N1C[C@H](C)[C@H](CN(C)C(=O)Nc2ccc3c(c2)OCO3)Oc2cc(C#Cc3ccncc3)ccc2S1(=O)=O 2.61%, O=C(C[C@H]1C=C[C@H](NC(=O)CN2CCOCC2)[C@@H](CO)O1)NCc1cccc(F)c1 -94.1%, C[C@@H]1CN([C@@H](C)CO)S(=O)(=O)c2ccc(Br)cc2O[C@@H]1CN(C)C(=O)C1CCCCC1 -6.34%, COc1ccc(S(=O)(=O)N(C)C[C@H]2OCCCC[C@H](C)Oc3ccc(NC(=O)Nc4ccc(F)cc4)cc3C(=O)N([C@@H](C)CO)C[C@H]2C)cc1 -1.05%, C/C=C/c1cnc2c(c1)C(=O)N([C@@H](C)CO)C[C@@H](C)[C@H](CN(C)C(=O)c1cnccn1)O2 0.45%, CC(=O)N(C)C[C@@H]1Oc2cc(-c3cccc(F)c3)ccc2S(=O)(=O)N([C@H](C)CO)C[C@H]1C -1.69%, COc1cc(/C=N/NC(=O)c2ccc(C(=O)NO)cc2)ccc1O -2.52%, C[C@@H]1CN([C@H](C)CO)C(=O)Cc2cc(NC(=O)Nc3cccc4ccccc34)ccc2O[C@H]1CN(C)C(=O)Nc1ccc2c(c1)OCO2 -7.81%, COc1ccc(NC(=O)Nc2ccc3c(c2)C(=O)N([C@H](C)CO)C[C@@H](C)[C@H](CN(C)C(=O)Cc2ccccc2)OCCCC[C@H](C)O3)cc1 -2.17%, CC(C)CC#Cc1cnc2c(c1)C(=O)N([C@@H](C)CO)C[C@H](C)[C@@H](CN(C)S(=O)(=O)c1cn(C)cn1)O2 2.14%, O=C(C[C@H]1C[C@H]2c3cc(NC(=O)CC4CC4)ccc3O[C@H]2[C@H](CO)O1)NCc1ccccn1 -2.07%, COc1ccc(C#Cc2cnc3c(c2)C(=O)N([C@H](C)CO)C[C@H](C)[C@H](CN(C)C(=O)CC2CC2)O3)cc1 -0.614%, COCC#Cc1cnc2c(c1)C(=O)N([C@H](C)CO)C[C@H](C)[C@H](CN(C)C(=O)Cc1cccnc1)O2 -0.822%, O=C(C[C@H]1C[C@H]2c3cc(NC(=O)Nc4ccc(F)cc4)ccc3O[C@H]2[C@H](CO)O1)NCC1CC1 5.06%, C[C@H]1CN([C@@H](C)CO)C(=O)Cc2cc(NC(=O)Nc3cccc4ccccc34)ccc2O[C@@H]1CN(C)C 1.05%, COc1cccc(S(=O)(=O)N(C)C[C@@H]2Oc3ncc(-c4cccc(C(=O)N(C)C)c4)cc3C(=O)N([C@H](C)CO)C[C@@H]2C)c1 5.93%, C[C@H]1CN([C@@H](C)CO)C(=O)c2cc(-c3ccncc3)cnc2O[C@H]1CN(C)C(=O)c1cccc(F)c1 -1.28%, O=C(C[C@@H]1C[C@@H]2c3cc(NC(=O)C4CCOCC4)ccc3O[C@@H]2[C@@H](CO)O1)NC1CCCCC1 0.0335%, CCCC#Cc1cnc2c(c1)C(=O)N([C@@H](C)CO)C[C@@H](C)[C@@H](CN(C)Cc1ccccc1F)O2 4.92%, C[C@H](CO)N1C[C@H](C)[C@@H](CN(C)Cc2ccc(C(F)(F)F)cc2)Oc2ccc(NC(=O)Cn3cnnn3)cc2CC1=O -8%, CN1CCN(C(=O)C[C@H]2C[C@H]3c4cc(NC(=O)C5CCC5)ccc4O[C@H]3[C@H](CO)O2)CC1 5.87%, CCC(=O)N(C)C[C@H]1Oc2cc(C#CCOC)ccc2S(=O)(=O)N([C@H](C)CO)C[C@H]1C -1.1%, COc1ccc(-c2cnc3c(c2)C(=O)N([C@@H](C)CO)C[C@@H](C)[C@H](CN(C)C)O3)cc1 9.08%, CC(C)CC#Cc1ccc2c(c1)O[C@@H](CN(C)C(=O)c1ccccc1F)[C@H](C)CN([C@H](C)CO)S2(=O)=O -7.41%, COc1ccc(NC(=O)Nc2ccc3c(c2)C(=O)N([C@@H](C)CO)C[C@@H](C)[C@H](CN(C)C(=O)CCC(F)(F)F)OCCCC[C@@H](C)O3)cc1 -1.97%, COc1ccc(NC(=O)N(C)C[C@@H]2Oc3ccc(NC(=O)Cc4cn(C)c5ccccc45)cc3CC(=O)N([C@@H](C)CO)C[C@H]2C)cc1 -6.14%, C[C@@H]1CN([C@H](C)CO)C(=O)c2cc(C#Cc3ccncc3)cnc2O[C@H]1CN(C)Cc1ccncc1 6.93%, CCCNC(=O)C[C@H]1C[C@@H]2c3cc(NC(=O)C4CCOCC4)ccc3O[C@@H]2[C@@H](CO)O1 11%, C[C@@H]1CCCCO[C@H](CN(C)S(=O)(=O)c2ccc(Cl)cc2)[C@H](C)CN([C@H](C)CO)C(=O)c2cc(NC(=O)NC3CCCCC3)ccc2O1 5.74%, C/C=C/c1ccc2c(c1)O[C@H](CN(C)C(=O)Nc1ccccc1)[C@H](C)CN([C@@H](C)CO)S2(=O)=O -4.94%, COc1ccc(-c2cnc3c(c2)C(=O)N([C@@H](C)CO)C[C@H](C)[C@H](CN(C)C(=O)Cc2cccnc2)O3)cc1 -0.562%, CC(C)NC(=O)N(C)C[C@H]1Oc2cc(C#Cc3ccccn3)ccc2S(=O)(=O)N([C@H](C)CO)C[C@@H]1C 4.46%, O=C(C[C@@H]1C[C@@H]2c3cc(NS(=O)(=O)c4ccc(F)cc4)ccc3O[C@@H]2[C@@H](CO)O1)NCc1ccncc1 1.12%, COc1ccccc1NC(=O)N[C@H]1CC[C@@H](CC(=O)NCc2ccc(Cl)c(Cl)c2)O[C@H]1CO -9.36%
